Assay results as given in PubChem BioAssay (Tox21).
“And” between values parts separate entries of the source, which are not always exact repeats. Equal values may be shown once. Records with an inconclusive call do not appear. Entries that show only a call come without a potency. Values without a mark were called inactive. The source made the active and inactive calls. Calls come from the whole dose curve; as a rule, active = well fitted cell-killing curve with a large enough effect in the repeat runs; inconclusive = weak or mixed curves, or effect the other way; inactive = no such curve, though single readings can be large or run the other way.
Potency is the fitted concentration of half-maximal effect.

Test: Caspase-3/7 induction in CHO-K1 cells by small molecules, qHTS cell viability counter screen (AID 1346979); note: nearly all actives have a fitted effect of over 35% in size
Details: CellTiter-Fluor fluorescence, 17 h; series mostly up to 92.4 µM
Source text: National Center for Advancing Translational Sciences [NCATS]
NIH Chemical Genomics Center [NCGC]
U.S. Environmental Protection Agency [EPA]
National Institutes of Environmental Health Sciences [NIEHS]
National Toxicology Program [NTP]
U.S. Food and Drug Administration [FDA]
Apoptosis is a process of programmed cell death and plays a central role in the development of multicellular organisms. It is a highly regulated process and induces cell death by activating caspases, which are the members of cysteine aspartic acid-specific protease (caspase) family. Caspases involved in apoptosis are classified by their mechanism of action as initiator caspases (caspase-2, -8, -9 and -10) and executioner caspases (caspase-3, -6, and -7). Inhibition of apoptosis results in number of cancers, autoimmune diseases, inflammatory diseases and viral infection. To identify small molecule compounds that induce apoptosis, a homogeneous, luminescent Caspase-Glo 3/7 assay was used. Wild type CHO-K1 cells were used to screen Tox21 libraries for identifying caspase-3/7 activity inducers. Also cytotoxicity of the compounds was tested in parallel by measuring the cell viability using CellTiter-Fluor assay system in the same wells.
Tox21 Assay Protocol Summary:
CHO-K1 cells were dispensed at 1,500 per well in 5uL of culture medium into white solid bottom 1536-well plates (Corning Life Sciences, Corning, NY) using a Multidrop Combi (Thermo Scientific, Waltham, MA) dispenser. The assay plates were incubated at 37 C and 5% CO2 for 5hr, and then 23nL of compounds dissolved in DMSO and positive control were transferred using a Pintool station (Wako, San Diego, CA). The assay plates were incubated at 37C and 5% CO2 for 17hr. For cytotoxicity read, after 16hr incubation at 37C, 1uL CellTiter-Fluor reagent (Promega Corporation, Madison, WI) was added to each well of the assay plates using Flying Reagent Dispenser (FRD, Aurora Discovery, San Diego, CA). After 1hr incubation at 37C and 5% CO2, the fluorescence signal was quantified using a ViewLux plate reader (PerkinElmer, Shelton, CT).
`CC(C)(C)CC(C)(C)c1ccc(Nc2ccc(C(C)(C)CC(C)(C)C)cc2)cc1` gave an activity change, negative = cytotoxicity of 5.88% [at 8.39 µM]. In the case of `CC(CCc1ccccc1)NCC(O)c1ccc(O)c(C(N)=O)c1` (stereo not given), the Potency is reported as 43.3 µM (active). With `O=C(c1ccc(O)c(O)c1)c1ccc(O)cc1O` the Potency was 54.4 µM (active). With `CCCc1ccc(OCC(=O)N2CCN(C(=O)COc3ccc(CCC)cc3OC)CC2)c(OC)c1` the Potency was “inactive”. In the case of `O=C(O)c1cccc(C(F)(F)F)c1`, the Potency is reported as “inactive”. For `O=C(O)Cc1ccccc1Nc1c(Cl)cccc1Cl`, the Potency was “inactive”. For `CCCCCc1ccc(Cl)cc1`, the Potency was “inactive”. For `OC1CCCc2ccccc21` (stereo not given), the Potency was “inactive”. In the case of `CC(=O)CC(=O)Nc1ccc(S(=O)(=O)O)cc1`, the Potency is reported as “inactive”. With `CCN(CC)C(=O)c1cc(S(=O)(=O)Cc2ccccc2)c(N2CCC(c3ccccc3)CC2)cc1N(CC)CCN(C)C` the Potency was 21.4 µM (active). For `CC(C)CCOC(=O)/C=C/c1ccccc1`, the Potency was “inactive”. In the case of `CCCCCCCCCCCC(=O)OCC(C)OC(=O)CCCCC(=O)O` (stereo not given), the Potency is reported as “inactive”. In the case of `CCC(C)n1ncn(-c2ccc(N3CCN(c4ccc(OC[C@H]5CO[C@](Cn6cncn6)(c6ccc(Cl)cc6Cl)O5)cc4)CC3)cc2)c1=O` (stereo not given in full), the Potency is reported as 5.96 µM (active). With `C#Cc1ccc(-c2ccccc2F)cc1` the Potency was “inactive”. With `OCC(F)(F)F` the Potency was “inactive”. In the case of `CNC(=O)c1ccccc1Sc1ccc2c(/C=C/c3ccccn3)n[nH]c2c1`, the Potency is reported as 26.6 µM (active). In the case of `CCCC(=O)OCCc1ccccc1`, the Potency is reported as “inactive”. With `COc1ccc(NC(=O)CC(C)=O)cc1` the Potency was “inactive”. `C[C@@H](O)[C@H](N)C(=O)O` showed an activity change, negative = cytotoxicity of -0.658% [at 19 µM]. Molecule `O=C(O)CN(CCN(CC(=O)O)CC(=O)O)CC(=O)O` has an activity change, negative = cytotoxicity of 5.31% [at 3.27 µM]. In the case of `O=C(O)Cc1ccc2c(c1)C(=O)c1ccccc1CO2`, the Potency is reported as “inactive”. With `Clc1nnc(Cl)c2ccccc12` the Potency was “inactive”. For `CCO[Si](OCC)(OCC)OCC`, the Potency was “inactive”. With `NC(=S)NC(N)=S` the Potency was “inactive”. With `CN(C)C(=O)COC(=O)Cc1ccc(OC(=O)c2ccc(N=C(N)N)cc2)cc1` the Potency was “inactive”. In the case of `O=S(=O)(O)c1ccc(N=Nc2c(O)ccc3ccccc23)cc1`, the Potency is reported as 30.6 µM (active). In the case of `O=C1OC2(c3ccc(O)cc3Oc3cc(O)ccc32)c2ccc(N=C=S)cc21`, the Potency is reported as “inactive”. With `C1CCC(SSC2CCCCC2)CC1` the Potency was “inactive”. In the case of `COC1=C(OC)C(=O)C(CCCCCCCCCCO)=C(C)C1=O`, the Potency is reported as 23.7 µM (active). In the case of `CC(C)(C)C1CCC(=O)CC1`, the Potency is reported as “inactive”. For `O=C1c2ccccc2C(=O)N1SC1CCCCC1`, the Potency was 54.4 µM (active) and 43.3 µM (active). For `CCCCCCCCCCC[C@@H](C[C@@H]1OC(=O)[C@H]1CCCCCC)OC(=O)[C@H](CC(C)C)NC=O`, the Potency was 16.8 µM (active). For `CCCCCCCC/C=C\CCCCCCCCN`, the Potency was “inactive”. With `O=C(O)CCN(C1(C(=O)NO)CCCC1)S(=O)(=O)c1ccc(Oc2ccc(F)cc2)cc1` the Potency was “inactive”. With `CCCCCCCCCCCCOCCOCCOCCOCCOCCOCCOCCOCCOCCO` the Potency was 11.9 µM (active). For `C=CC(C)(CCC=C(C)C)OC=O` (stereo not given), the Potency was “inactive”. In the case of `CC(C)NC[C@@H](O)COc1ccc(CC(N)=O)cc1`, the Potency is reported as “inactive”. In the case of `CCCCCCCCCCCCCCCC[N+](C)(C)CC`, the Potency is reported as 43.4 µM (active) and 29.8 µM (active). In the case of `c1cnccn1`, the Potency is reported as “inactive”. For `Nc1ccc(NCCO)c([N+](=O)[O-])c1`, the Potency was 43.3 µM (active).
